Test [1] is described as follows: qHTS of pediatric cancer cell lines to identify multiple opportunities for drug repurposing: Primary screen for SK-N-MC cells (AID 1347093). Further: potency means the concentration at half of the fitted maximal effect. In a few lines:
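Metabolically active cells were quantified by ATP-dependent luminescence (CellTiter-Glo, 15 min at room temperature) following 48 h treatment. Cells had been plated at 500-1,000 per well and settled for 5 h beforehand.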
(In general: qHTS replaces the single test concentration by a dilution series.)

A short description of test [2]: qHTS of pediatric cancer cell lines to identify multiple opportunities for drug repurposing: Primary screen for BT-37 cells (AID 1347094). Further: potency means the concentration at half of the fitted maximal effect. The method, boiled down:
(§1)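 Readout: CellTiter-Glo luminescence, 48 h treatment. Controls DMSO (neutral) and bortezomib 2.3 µM final (positive). Potency and efficacy taken from primary-screen concentration-response curves.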

The nature of test [3]: qHTS of pediatric cancer cell lines to identify multiple opportunities for drug repurposing: Primary screen for NB-EBc1 cells (AID 1347095). Further: potency means the concentration at half of the fitted maximal effect. The method, boiled down:
as §1

Test [4] in a line: qHTS of pediatric cancer cell lines to identify multiple opportunities for drug repurposing: Primary screen for Saos-2 cells (AID 1347097). Further: nearly all actives have a fitted effect of over 40% in size. Further: potency means the concentration at half of the fitted maximal effect. The method, boiled down:
as §1

A short description of test [5]: qHTS of pediatric cancer cell lines to identify multiple opportunities for drug repurposing: Primary screen for SK-N-SH cells (AID 1347098). Further: nearly all actives have a fitted effect of over 65% in size. Further: potency means the concentration at half of the fitted maximal effect. The method, boiled down:
(§2)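 Cells (500-1,000/well) rested 5 h, then received compounds for 48 h; metabolically active cells were measured by CellTiter-Glo luminescence. Final concentrations spanned up to 46 µM (MIPE, 11-point) or 0.59 nM-46 µM (NPC, 8-point) in primary screens, 11-point in follow-ups.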

A short description of test [6]: qHTS of pediatric cancer cell lines to identify multiple opportunities for drug repurposing: Primary screen for NB1643 cells (AID 1347099). Further: nearly all actives have a fitted effect of over 50% in size. Further: potency means the concentration at half of the fitted maximal effect. In a few lines: as §1
Test [7] is described as follows: qHTS of pediatric cancer cell lines to identify multiple opportunities for drug repurposing: Primary screen for LAN-5 cells (AID 1347100). Further: potency means the concentration at half of the fitted maximal effect. In a few lines:
as §2

Test [8] is described as follows: qHTS of pediatric cancer cell lines to identify multiple opportunities for drug repurposing: Primary screen for BT-12 cells (AID 1347101). Further: nearly all actives have a fitted effect of over 25% in size. Further: potency means the concentration at half of the fitted maximal effect. The method, boiled down:
as §2

Test [9] can be described thus: qHTS of pediatric cancer cell lines to identify multiple opportunities for drug repurposing: Primary screen for Rh18 cells (AID 1347102). Further: nearly all actives have a fitted effect of over 65% in size. Further: potency means the concentration at half of the fitted maximal effect. The method, boiled down: as §2
Test [10] is described as follows: qHTS of pediatric cancer cell lines to identify multiple opportunities for drug repurposing: Primary screen for U-2 OS cells (AID 1347096). Further: nearly all actives have a fitted effect of over 50% in size. In a few lines:
as §2

The values that follow come from PubChem BioAssay (NCATS).

Inconclusive results are not listed. A number with no mark means an inactive call. The source made the active and inactive calls. The call rests on the fitted dose curve; in most records, active means well fitted curve in the direction sought with a large enough effect; inconclusive means small, poorly fitted or top-dose-only effect, or another doubt; inactive means no such curve, though single readings can be large; an effect the other way counts as inactive or inconclusive.

`O=C(O)Cn1cnnn1`: the Potency result in test [1], in [2], in [3], in test [4], in test [5] and in test [6] was “inactive” each time. Besides, the Potency entry in test [7], in test [8] and in test [9] was “inactive” in each case.

As to `COC(=O)c1cc(Cl)c(NC(C)=O)cc1OC`, the Potency entry in [1], in test [2], in [3], in test [4], in test [5] and in [6] was “inactive” in each case. The Potency entry in test [7] and in test [9] was “inactive” in each case.

Take `CCC(=O)O[C@]1(C(=O)COC)[C@@H](C)C[C@H]2[C@@H]3CCC4=CC(=O)C=C[C@]4(C)C3(F)[C@@H](O)C[C@@]21C` (stereo partly drawn): the Potency entry in test [1], in test [2], in test [3], in test [10], in [5] and in test [6] was “inactive” each time. The Potency result in test [7], in test [8] and in test [9] was “inactive” each time.

Consider `CCN(CC)CC(=O)Nc1c(C)cccc1C(=O)OC`, for which the Potency result in [1], in test [2], in [3], in [10], in test [5] and in test [6] was “inactive” throughout. Besides, the Potency entry in test [7], in [8] and in test [9] was “inactive” throughout.

As for `CCOc1ccccc1OCC1CNCCO1` (stereo not drawn), the Potency entry in test [1], in [2], in test [3], in test [10], in test [5] and in test [6] was “inactive” in each case. Further, the Potency entry in test [7], in test [8] and in test [9] was “inactive” throughout.

On to `CC(=O)O[C@H]1CC[C@@]2(C)C(=CC[C@@H]3[C@@H]2CC[C@]2(C)C(C(C)=O)=CC[C@@H]32)C1`, for which the Potency result in test [1], in test [2], in [3], in test [10], in test [5] and in test [6] was “inactive” each time. In addition, the Potency result in test [7], in test [8] and in test [9] was “inactive” in each case.

As for `CC(CC(C#N)(c1ccccc1)C(C)C)N(C)C` (stereo not drawn), the Potency result in [1], in test [2], in test [3], in [10], in test [5] and in test [6] was “inactive” each time. The Potency result in test [7], in test [8] and in test [9] was “inactive” each time.

Consider `CCc1cccc2c(CCO)c[nH]c12`, for which the Potency entry in test [1], in [2], in [3], in [4], in [5] and in test [6] was “inactive” in each case. In addition, the Potency result in [7], in test [8] and in test [9] was “inactive” in each case.

For `COc1ccc2nc(SCc3ncc(C)c(OC)c3C)[nH]c2c1`, the Potency result in [1], in [2], in test [3], in test [4], in [5] and in [6] was “inactive” each time. For the same compound, the Potency entry in test [7], in test [8] and in test [9] was “inactive” in each case.

On to `CCCC(=O)O[C@]1(C(=O)CC)CC[C@H]2[C@@H]3CCC4=CC(=O)CC[C@]4(C)[C@H]3[C@@H](O)C[C@@]21C`, for which the Potency in test [1] was 33.5 µM (active). The Potency entry in test [2], in test [3], in test [10], in test [5], in test [6] and in test [7] was “inactive” in each case. For the same compound, the Potency result in [8] and in test [9] was “inactive” in each case.

Regarding `CC(C)(C)CC(=O)OCC(=O)[C@@]1(O)CC[C@H]2[C@@H]3CCC4=CC(=O)C=C[C@]4(C)[C@H]3[C@@H](O)C[C@@]21C`, the Potency result in [1], in test [2], in test [3], in test [10], in test [6] and in test [7] was “inactive” throughout. Besides, the Potency result in [8] and in [9] was “inactive” in each case.

For the compound `CO/N=C(/C(=O)N[C@@H]1C(=O)N2C(C(=O)[O-])=C(C[n+]3ccn4ncccc43)CS[C@H]12)c1nsc(N)n1`, the Potency entry in test [1], in [2], in [3], in test [4], in [5] and in test [6] was “inactive” in each case. Moreover, the Potency entry in test [7], in [8] and in test [9] was “inactive” in each case.

Take `COCCc1ccccn1`: the Potency result in [1], in test [2], in [3], in test [10], in [5] and in test [7] was “inactive” throughout. For the same compound, the Potency result in test [9] was “inactive”.

Consider `CC(=O)OCC(=O)[C@@]1(O)CCC2C3CCC4=CC(=O)CC[C@]4(C)C3[C@@H](O)C[C@@]21C` (stereo partly drawn), for which the Potency result in test [1], in test [2], in test [3], in test [10], in [5] and in test [6] was “inactive” each time. Also, the Potency result in test [7], in test [8] and in test [9] was “inactive” in each case.

On to `O=C(O)CCCC[C@@H]1SC[C@@H]2NC(=O)N[C@@H]21`, for which the Potency entry in [1], in [2], in [3], in test [10], in test [5] and in test [6] was “inactive” in each case. Also, the Potency entry in test [7], in [8] and in [9] was “inactive” each time.

As to `CCCCCCn1c(=O)c2c(ncn2C)n(C)c1=O`, the Potency entry in test [1], in test [2], in test [3], in [4], in [5] and in [6] was “inactive” each time. Besides, the Potency result in test [7], in [8] and in [9] was “inactive” in each case.

On to `CCC1(c2cnc[nH]2)Cc2ccccc2C1`, for which the Potency result in [1], in test [2], in [3], in test [10], in test [5] and in test [6] was “inactive” throughout. Further, the Potency result in [7], in [8] and in test [9] was “inactive” in each case.

As to `CCCCCCCCCCCCCC[N+](C)(C)C`, the Potency in [1] is 3.35 µM (active); in [2], 15.5 µM (active); in test [3], 21.1 µM (active); in test [4], 16.8 µM (active); in [5] it was 15.4 µM (active); in test [6] it was 23.7 µM (active). The Potency in [7] is 7.5 µM (active); in test [8] it was 3.89 µM (active); in [9], 4.22 µM (active).

Consider `CCOC(=O)CN1CCCC1=O`, for which the Potency entry in [1], in test [2], in test [3], in [10], in test [5] and in test [6] was “inactive” throughout. Also, the Potency result in test [7], in test [8] and in test [9] was “inactive” each time.

Regarding `CN(C)CCCOC1(Cc2ccccc2)CCCCCC1`, the Potency entry in [1], in test [2], in [3], in test [10], in [5] and in test [6] was “inactive” each time. Moreover, the Potency entry in test [7], in test [8] and in test [9] was “inactive” throughout.

`Clc1ccc2c(c1)Nc1ccccc1S2`: the Potency entry in test [1], in [2], in test [3], in test [4], in test [5] and in test [6] was “inactive” in each case. Besides, the Potency result in [7] and in test [9] was “inactive” in each case.

In the case of `C[C@@H]1CCC[C@H](C)N1CCCC(O)(c1ccccc1)c1ccccn1` (stereo partly drawn), the Potency result in [1], in test [2], in [3], in [10], in [5] and in [6] was “inactive” each time. In addition, the Potency entry in test [7], in test [8] and in test [9] was “inactive” in each case.
